Assay results taken from PubChem BioAssay (NCATS).
Inconclusive results are not listed. Active and inactive are the calls of the source. The call rests on the fitted dose curve; in most records, active means well fitted cell-killing curve with a large enough effect; inconclusive means small, poorly fitted or top-dose-only effect, or effect the other way; inactive means flat fitted curve, though single readings scatter.

Columns and labels:
Assay in all cases: Primary qHTS to identify gynecologic anti-cancer compounds using libraries of approved drugs and bioactive compounds (AID 1345084); further: nearly all actives have a fitted effect of over 55% in size
[1] = tested on: C33A; details: Gynecologic cancer cell panel viability, ATPlite luminescence, 48 h; series mostly up to 57.5 µM
How it was run: (§1)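 Luminescence from the ATPlite ATP-monitoring reagent indicates viable cell number; lower signal means cytotoxicity. Cells received compound 16 h after seeding and were exposed for 48 h across five concentrations.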

[2] = tested on: CAOV3; details: Gynecologic cancer cell panel viability, ATPlite luminescence, 48 h; series mostly up to 57.5 µM
How it was run: as §1

[3] = tested on: CASKI; details: Gynecologic cancer cell panel viability, ATPlite luminescence, 48 h; series mostly up to 57.5 µM
How it was run: as §1

[4] = tested on: Es-2; details: Gynecologic cancer cell panel viability, ATPlite luminescence, 48 h; series mostly up to 57.5 µM
How it was run: as §1

[5] = tested on: HeLa; details: Gynecologic cancer cell panel viability, ATPlite luminescence, 48 h; series mostly up to 57.5 µM
How it was run: as §1

[6] = tested on: Hek293T; details: Gynecologic cancer cell panel viability, ATPlite luminescence, 48 h, control line for the selectivity index; series mostly up to 57.5 µM
How it was run: as §1
On the % scale 0 is the no-effect control and ±100 the full control effect.

C[C@]12CC[C@@H]3c4ccc(O[C@@H]5O[C@H](C(=O)O)[C@@H](O)[C@H](O)[C@H]5O)cc4CC[C@H]3[C@@H]1CCC2=O
inactive: Potency [1] | Potency [2] | Potency [3] | Potency [4] | Potency [5] | Potency [6]

CC(=O)N[C@H]1[C@H](O[C@H]2CC[C@@]3(C)C(CC[C@]4(C)C3CC=C3C5CC(C)(C)CC[C@]5(C(=O)O)[C@H](O[C@@H]5O[C@H](CO)[C@@H](O)[C@H](O)[C@H]5O)C[C@]34C)C2(C)C)O[C@H](CO[C@@H]2OC[C@H](O)[C@H](O)[C@H]2O[C@@H]2OC[C@@H](O)[C@H](O)[C@H]2O)[C@@H](O)[C@@H]1O (stereo partly specified)
inactive: activity change, negative = cytotoxicity [1] -4.04% [at 11.6 µM] | activity change, negative = cytotoxicity [2] 4.01% [at 11.6 µM] | activity change, negative = cytotoxicity [3] -4.68% [at 11.6 µM] | activity change, negative = cytotoxicity [4] -1.11% [at 11.6 µM] | activity change, negative = cytotoxicity [5] 15.9% [at 11.6 µM] | activity change, negative = cytotoxicity [6] -2.94% [at 11.6 µM]

CC1CCC2(C)C(CC(O)C(O)C23CO3)C1(C)CCC1=CC(O)OC1=O (stereo unspecified)
inactive: Potency [1] | Potency [2] | Potency [3] | Potency [4] | Potency [5] | Potency [6]

COc1cc(O[C@@H]2O[C@H](CO)[C@@H](O)[C@H](O)[C@H]2O)c(CCC(=O)OC[C@H]2O[C@@H](Oc3cc(OC)c(C4OC(=O)C(C)(O)C4O)cc3CCC(=O)O)[C@H](O)[C@@H](O)[C@@H]2O)cc1C1OC(=O)C(C)(O)C1O (stereo partly specified)
inactive: activity change, negative = cytotoxicity [1] -6.26% [at 11.6 µM] | activity change, negative = cytotoxicity [2] -7.94% [at 11.6 µM] | activity change, negative = cytotoxicity [3] -4.91% [at 11.6 µM] | activity change, negative = cytotoxicity [4] 12.3% [at 11.6 µM] | activity change, negative = cytotoxicity [5] 22.8% [at 11.6 µM] | activity change, negative = cytotoxicity [6] -1.4% [at 11.6 µM]

C[C@@H]1C[C@H](O[C@@H]2O[C@H](CO[C@@H]3OC[C@](O)(CO)[C@H]3O)[C@@H](O)[C@H](O)[C@H]2O)CC(C)(C)[C@H]1/C=C/[C@@H](C)O
inactive: Potency [1] | Potency [2] | Potency [3] | Potency [4] | Potency [5] | Potency [6]

CCNC(=O)[C@H]1O[C@H](n2cnc3c(NCC(c4ccccc4)c4ccccc4)nc(C(=O)NCCNC(=O)NC4CCN(c5ccccn5)CC4)nc32)[C@H](O)[C@@H]1O
inactive: Potency [1] | Potency [2] | Potency [3] | Potency [4] | Potency [5] | Potency [6]

O=C(/C=C/c1ccc(O)cc1)OCC1=CC2OC(=O)C3=CO[C@@H](O[C@@H]4O[C@H](CO)[C@@H](O)[C@H](O)[C@H]4O)[C@H]1[C@@H]32 (stereo partly specified)
inactive: Potency [1] | Potency [2] | Potency [3] | Potency [4] | Potency [5] | Potency [6]

C=C/C=C/[C@@H]1OC[C@H](/C=C/C=C/C)[C@H]1O
inactive: Potency [1] | Potency [2] | Potency [3] | Potency [4] | Potency [5] | Potency [6]

C=C1CC23CCC4[C@@](C)(CCC[C@@]4(C)C(=O)O)C2CCC1C3 (stereo partly specified)
inactive: Potency [1] | Potency [2] | Potency [3] | Potency [4] | Potency [5] | Potency [6]

CC(=O)OC1C=C(C(=O)O)C2(CO)CCC(C)C(C)(CCc3ccoc3)C2C1 (stereo unspecified)
inactive: Potency [1] | Potency [2] | Potency [3] | Potency [4] | Potency [5] | Potency [6]

Cc1cc(O)c(C(C)C)cc1O[C@@H]1O[C@H](CO)[C@@H](O)[C@H](O)[C@H]1O
inactive: Potency [1] | Potency [2] | Potency [3] | Potency [4] | Potency [5] | Potency [6]

COc1cc(C(=O)OC[C@H]2O[C@H](O[C@@]3(CO)O[C@@H](CO)[C@H](O)[C@H]3O)[C@H](O)[C@@H](O)[C@@H]2O)ccc1O
inactive: Potency [1] | Potency [2] | Potency [3] | Potency [4] | Potency [5] | Potency [6]

COc1ccc(C2=CC(=O)OC2Cc2ccc(O)cc2)c(O)c1 (stereo unspecified)
inactive: Potency [1] | Potency [2] | Potency [3] | Potency [4] | Potency [5] | Potency [6]

CCOc1ccc(-c2ccc(Cn3c(CC(C)(C)C(=O)O)c(SC(C)(C)C)c4cc(OCc5ccc(C)cn5)ccc43)cc2)cn1
inactive: Potency [1] | Potency [2] | Potency [3] | Potency [4] | Potency [5] | Potency [6]

O=C(c1ccc(NS(=O)(=O)c2cccc3cccnc23)cc1)N1CCN(CC2CC2)CC1
inactive: Potency [1] | Potency [2] | Potency [3] | Potency [4] | Potency [5] | Potency [6]

C/C=C/C=C/C=C/C(=O)O[C@@H]1C=C(CO)C(O)(C(=O)O)[C@@]2(C)CCCC(C)(C)[C@H]12 (stereo partly specified)
inactive: Potency [1] | Potency [2] | Potency [3] | Potency [4] | Potency [5] | Potency [6]
